Shown are actives, neighbours in structure and some others; about 2.2% of the full set was active somewhere.
EWS-Fli inh: blocks EWS/Fli oncoprotein-driven transcription; A673 NR0B1-luciferase reporter, viability-normalised; inhibition, % at 12.6 µM; 350,000 tested, 0.67% active;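 active means mean inhibition of at least 50% after viability correction, with every replicate also passing that limit; inconclusive means mean reaches 50% but only one of two replicates passes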;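 further: firefly luciferase signal divided by Alamar Blue viability fluorescence both relative to DMSO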
Shn3 3UTR inh: Schnurri-3 reporter inhibition in Clone20 osteoblasts; inhibition, % at 12.5 µM; 360,000 tested, 0.52% active; Clone20 osteoblast Shn3 3'UTR firefly luciferase, 24 h;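 active means mean inhibition of at least 75% with every replicate also reaching 75%; inconclusive means mean inhibition at least 75% but some replicate below; inactive means mean inhibition below 75%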;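 further: 0% = median of neutral control wells and 100% = pilot-screen positive control compound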
MITF TRPM1 inh: MITF TRPM1 promoter inhibition in SK-MEL-5 cells | SK-MEL-5 TRPM1 promoter luciferase, 24 h | inhibition, % at 12.5 µM | 330,000 tested, 0.83% active | AID 488899;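 active means mean inhibition across replicates of 60% or more, whatever share of single replicates reaches that level; inconclusive means some that reach 60%, reason not given; inactive means mean inhibition across replicates below 60%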
LMP1 NFkB inh: reduces LMP1-driven NF-kappaB luciferase signal. inhibition, % at 12.5 µM. AID 504558. LMP1-induced NF-kappaB luciferase reporter cells, luminescence. 350,000 tested, 0.69% active; in the data active means inhibition above about 41%; inconclusive means no clear call, values can overlap the other calls;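 further: 0% = neutral control wells and 100% = reference inhibitor control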
LGR2 antag: inhibitors of bursicon-induced Drosophila LGR2 receptor cAMP signaling; HEK293 LGR2, CRE-luciferase, bursicon-stimulated, 4 h; inhibition, % at 9.99 µM; 380,000 tested, 0.35% active; AID 720647;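 active means drop in luminescence signal, shown as inhibition above about 50% in the replicate tests, limit read from the data, passing the limit was not always enough; inconclusive means probably only some replicates passing the limit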;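 further: agonist challenge used bursicon conditioned medium at about half maximal strength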
PAX8 reporter: PAX8 transcriptional activity inhibition; 360,000 tested, 1.2% active; AID 652154; inhibition, % at 12.6 µM; RMG-I TPO-luciferase reporter, SteadyGlo, 24 h;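 active means mean replicate inhibition at least 60% with every replicate also reaching 60%; inconclusive means only one of the two criteria is met; inactive means mean below 60% and not all replicates reaching 60%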;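 further: luciferase light reporting Pax8 driven TPO promoter activity; plate controls were median of neutral control wells for no effect and mitoxantrone controls for full effect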
An asterisk follows results filed as active; ? = inconclusive; . = not tested or not shown; ! = not active in a repeat.

SMILES | EWS-Fli inh | Shn3 3UTR inh | MITF TRPM1 inh | LMP1 NFkB inh | LGR2 antag | PAX8 reporter
O=C1[C@H](Oc2ccccc2)[C@@H](c2ccccc2)N1c1ccncc1 | 7 | -16 | 22 | 11 | 66* | 22
CC1CCC/C=C/C(=O)c2c(O)cc(O)cc2CC(=O)O1 (stereo unspecified) | 45 | 87* | 92* | -19 | 69* | .
C[C@H](CO)N1C[C@H](C)[C@@H](CN(C)Cc2ccccc2)Oc2c(NC(=O)c3cnccn3)cccc2C1=O | -4 | . | . | . | 5 | -25
CNc1nc(C(=O)O)nc(N2CCOCC2)n1 | -4 | -11 | -4 | -12 | 4 | .
CCc1ccc(CNC(=O)C2CCN(S(=O)(=O)N3CCCCC3)CC2)cc1 | -8 | -4 | . | -12 | 2 | 81*
Cc1cccnc1Nc1nc(-c2ccccc2)cs1 | -30 | -99 | -20 | -40 | -30 | -66
COc1ccc2c3c([nH]c2c1)[C@H](CO)N(CC1CC1)CC31CN(C(=O)c2ccccc2)C1 | 3 | . | . | . | -26 | .
CCN(CC)CCN(C)Cc1nc(C(c2ccccc2)c2ccccc2)no1 | 26 | 8 | -4 | -8 | . | 15
O=C1c2c(O)ccc(O)c2C(=O)c2c(NCCNCCO)ccc(NCCNCCO)c21 | 40 | 93* | 95* | 67* | 102* | 106*!
O=C(C[C@H]1C=C[C@@H](NC(=O)C2CCOCC2)[C@H](CO)O1)NCC1CCCCC1 | -2 | . | . | . | 6 | .
COc1cc(-c2noc(C)c2/C=C/c2ccc(N)cc2)cc(OC)c1OC | 57* | 3 | 63* | 1 | -8 | 79*
C[C@H]1CCCCO[C@H](CN(C)C(=O)c2ccncc2)[C@@H](C)CN([C@@H](C)CO)C(=O)c2cc(NS(C)(=O)=O)ccc2O1 | -13 | . | . | . | 15 | .
COc1c(O[C@@H]2O[C@H](CO)[C@@H](O)[C@H](O)[C@H]2O)cc2c(c1OC)-c1ccc(SC)c(=O)cc1C(NC(C)=O)CC2 (stereo partly specified) | 6 | -2 | -6 | -2 | 11 | -3
O=C(N/N=C\c1c(O)ccc2ccccc12)c1ccc(S(=O)(=O)N2CCCCC2)cc1 | . | 89* | 76* | 68* | 26 | 19
N=C(N)CCCOc1ccccc1-c1ccccc1 | 5 | 15 | -4 | 4 | -12 | 63*
O=[N+]([O-])c1c(Nc2cccc(O)c2)cc(Cl)c2nonc12 | 59* | ? | 77* | 56* | 8 | 112*
Cc1csc(NC(=O)c2cn3ccccc3n2)n1 | 73* | 65 | 54 | 68* | 89* | 78*
O=C(NCCn1cc(CN2C(=O)COC[C@H]2c2ccccc2)nn1)Nc1ccccc1 | -5 | . | . | . | . | -12
Cc1ccc([N+](=O)[O-])cc1NC(=O)c1ccc2c(c1)OCO2 | -12 | -17 | 2 | 3 | -10 | 19
COc1ccc(NC(=O)CCCOc2ccc(C)cc2)cc1S(=O)(=O)N1CCCCC1 | 7 | 35 | . | 3 | 3 | 2
C#CCN(C[C@@H]1[C@@H](OC(=O)Nc2cccs2)[C@@H](OC(=O)Nc2cccs2)C[C@H](C(=O)OC)[C@@H]1C(=O)OC)S(=O)(=O)c1ccc(C)cc1 | -1 | . | . | . | 5 | 39
C[C@H](CO)N1C[C@H](C)[C@@H](CN(C)Cc2ccc(Cl)c(Cl)c2)OCCCC[C@H](C)Oc2ccc(NC(=O)NC3CCCCC3)cc2C1=O | 19 | . | . | . | 22 | 1
COc1ccc(-c2cc(C(F)(F)F)nc(S(=O)(=O)CCCC(=O)Nc3cc(C)on3)n2)cc1OC | 5 | 55 | 41 | -1 | 90* | 90*
Cc1ccc(S(=O)(=O)Nc2ccc3c(c2)C(=O)N([C@@H](C)CO)C[C@H](C)[C@H](CN(C)C(=O)Nc2cccc4ccccc24)OCCCC[C@H](C)O3)cc1 | 12 | . | . | . | -2 | 54
COc1cc(CCC(=O)Nc2nnc(C)s2)cc(OC)c1OC | 51* | -11 | 17 | 1 | 2 | 29
SMILES | EWS-Fli inh | Shn3 3UTR inh | MITF TRPM1 inh | LMP1 NFkB inh | LGR2 antag | PAX8 reporter
CC(C)(C)c1nn(-c2ccccc2)c2[nH]c(=O)c(CNCc3ccco3)cc12 | . | -1 | 67* | 1 | -18 | .
C[C@H](CO)N1C[C@H](C)[C@H](CN(C)Cc2ccc(C(F)(F)F)cc2)OCCCC[C@H](C)Oc2ccc(NC(=O)Nc3ccc(F)cc3)cc2C1=O | 19 | . | . | . | 18 | 52
O=C(Nc1nc(-c2ccccn2)cs1)c1cccc(S(=O)(=O)N2CCOCC2)c1 | 14 | 88* | 41 | 21 | 22 | 81*
COc1ccc(NC(=O)N(C)C[C@@H]2Oc3ccc(NS(=O)(=O)c4c(C)noc4C)cc3C(=O)N([C@H](C)CO)C[C@H]2C)cc1 | 2 | . | . | . | -2 | .
CS(=O)(=O)Nc1ccc2c(c1)[C@@H]1C[C@@H](CC(=O)O)O[C@H](CO)[C@@H]1O2 | . | . | . | . | 9 | -3
COc1ccc(C(=O)O/N=C(\N)c2ccccc2)c(OC)c1 | 71* | 23 | 35 | 34 | 82* | 35
CCCNC(=O)N1C[C@@H](C)[C@@H](OC)CN(C)C(=O)c2cc(NC(=O)C3CCC3)ccc2OC[C@@H]1C | -13 | . | . | . | 8 | .
CN(C)c1ccc(C=c2c3cc(O)ccc3n3c2cc(-c2ccccc2)[n+]3C)cc1 | -2 | 72 | 90* | 12 | -2 | 73*
COc1ccc(S(=O)(=O)Nc2ccc3c(c2)C(=O)N([C@H](C)CO)C[C@H](C)[C@@H](CN(C)Cc2ccc(Cl)c(Cl)c2)OCCCC[C@@H](C)O3)cc1 | 35 | . | . | . | 18 | 94*
N#C[C@@H]1[C@H](c2ccccc2-c2cccc(F)c2)[C@H](CO)N1C(=O)C1CCCC1 | -3 | . | . | . | -15 | .
COC1(OC)C(/C=C/c2ccc(C)cc2)C(C#N)(C#N)C1(OC)OC (stereo unspecified) | . | ? | 28 | 3 | . | 85*
COCC(=O)Nc1ccc2c(c1)C(=O)N(C)C[C@H](OC)[C@@H](C)CN(C(=O)c1ccccc1)[C@@H](C)CO2 | -7 | . | . | . | 12 | 4
CO[C@H]1CN(C)C(=O)c2ccc(NC(=O)C3CCOCC3)cc2OC[C@H](C)N(Cc2nccs2)C[C@H]1C | -3 | . | . | . | 5 | .
C/C(=N\NC(=O)c1cccc(Br)c1)c1ccccn1 | -15 | ? | 58 | 71* | -9 | 12
COc1ccc(/C(N)=N/OC(=O)N2CCOCC2)cc1 | -11 | -10 | 10 | 90* | 25 | 4
CC1=NNC(=O)/C1=C\c1cn(-c2ccccc2)nc1-c1ccccc1 | 82* | 97* | 95* | -56 | 106* | 33
COc1ccccc1-c1cc(NC=O)c2ncc(-c3ccc(S(C)(=O)=O)cc3)n2c1 | 26 | -7 | . | . | -28 | 63*

Screens deposited in PubChem BioAssay by Broad Institute.
